High-throughput results (PubChem)
Rac1 wt GTP bind – modulators of human Rac1 wildtype GTP binding. 190,000 compounds, 0.27% hits. GST-Rac1 beads, fluorescent GTP binding, flow cytometry; actives lie on both sides; 0 = cold GTP competed, 100 = untreated. P63000. AID 757. GTP binding activity (% of control), % at 10 µM;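 active means GTP binding activity at least 20 points away from the 100% control level, either lower or higher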
Rac1 act GTP bind – human Rac1 activated mutant GTP binding change; 190,000 compounds, 0.11% hits; P63000; GST-Rac1 activated beads, fluorescent GTP binding, flow cytometry; actives lie on both sides; 100% means binding = to untreated wells; percent activity (GTP binding), % at 10 µM;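 active means GTP binding at least 20 percentage points away from the 100% baseline, in either direction, so actives lie on both sides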
Cdc42 wt GTP – modulators (inhibitors or activators) of GTP binding to human Cdc42 wildtype; P60953; GST-Cdc42 beads, Bodipy-GTP binding, flow cytometry; actives lie on both sides; percent activity (GTP binding), % at 10 µM; 190,000 compounds, 0.2% hits; AID 761;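 active means percent activity GTP binding at least 20 points away from the 100% baseline, either down as inhibitor or up as activator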;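 further: median bead fluorescence of bound Bodipy-FL-GTP at 100 nM; 0% = excess unlabeled GTP control and 100% = no compound control; below 100% means less GTP binding so inhibitor and above means activator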
Target sequence (P60953 whole entry, looked up): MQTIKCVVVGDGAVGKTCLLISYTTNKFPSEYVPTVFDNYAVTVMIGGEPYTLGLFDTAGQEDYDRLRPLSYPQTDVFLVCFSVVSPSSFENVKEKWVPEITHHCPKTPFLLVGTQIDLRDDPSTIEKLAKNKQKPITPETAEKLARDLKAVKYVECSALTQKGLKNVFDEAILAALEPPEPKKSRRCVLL
HRas wt GTP bind – changes GTP binding to wildtype human HRas | 190,000 compounds, 0.14% hits | P01112 | GST-Ras wt beads, Bodipy-FL-GTP binding, flow cytometry; actives lie on both sides | AID 759 | GTP binding activity, % at 10 µM;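 active means GTP binding activity at least 20% away from the 100% baseline, either lowered as inhibitor or raised as activator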;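 further: 0% = unlabeled GTP competition control and 100% = no-compound control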
Target sequence (P01112 whole entry, looked up): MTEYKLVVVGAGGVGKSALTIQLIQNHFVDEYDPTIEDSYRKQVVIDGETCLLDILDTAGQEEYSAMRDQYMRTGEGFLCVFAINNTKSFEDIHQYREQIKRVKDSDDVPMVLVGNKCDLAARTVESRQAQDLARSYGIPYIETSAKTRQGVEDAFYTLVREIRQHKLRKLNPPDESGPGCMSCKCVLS
Rab2A wt mod – changes GTP binding to wildtype dog Rab2A, up or down. GST-Rab2 wt beads, Bodipy-GTP binding, flow cytometry. GTP binding activity, % at 10 µM. 190,000 compounds, 0.19% hits;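 active means GTP binding activity at least 20 points away from 100%, either lowered or raised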;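 further: 0% = beads with excess unlabeled GTP and 100% = no-compound control corrected for plate trend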
Rab7 wt modul – alters GTP binding to wildtype dog Rab7; GST-Rab7 beads, fluorescent GTP binding, flow cytometry; actives lie on both sides; untreated = 100%, excess cold GTP = 0%; GTP binding activity (percent of control), % at 10 µM; 190,000 compounds, 0.055% hits;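 active means fluorescent GTP binding to Rab7 beads changed by at least 20 points from the 100% baseline, either direction, mostly lower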;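 further: median green fluorescence of bound Bodipy-FL-GTP per Rab7 bead population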
An asterisk follows results filed as active; [ ] = dose if it differs, or a comment. A selection: hits, their analogues and other compounds. The true share with any hit is near 0.37%.

SMILES	Rac1 wt GTP bind	Rac1 act GTP bind	Cdc42 wt GTP	HRas wt GTP bind	Rab2A wt mod	Rab7 wt modul
CC(C)C(=O)N1CCN(c2ccccc2NC(=O)c2cccc(Cl)c2)CC1	121*[activator]	108	116	112	111	108
COc1cc2[nH]c(=S)nc(NCc3cccs3)c2cc1OC	60*	81	61*	63*	66*	90
CCCCn1c(O)c(N=NC(=O)c2ccccc2NS(=O)(=O)c2cccs2)c2ccccc21	81	78*	82	86	81	91
COc1cc2c(C)nc3c(c(C)nn3-c3ccccc3)c2cc1OC	72*	89	83	85	83	95
COc1ccc(OC)c(C(C)NC(=O)Nc2cccc(C(C)=O)c2)c1 (stereo unspecified)	100	97	101	99	99	107
O=C(Nc1ccccc1-c1nc2ccccc2[nH]1)c1sc2ccccc2c1Cl	106	101	101	102	103	100
O=C(COc1cccc(Cl)c1)Nc1ccc2c(c1)CCC2	99	96	95	97	94	96
Cc1ccc(C(=O)Nc2ccnc(-c3cccnc3)n2)cc1	89	94	94	94	94	92
COc1ccc(CCNC(=O)C2CCCN2C(=O)NC2CCCCC2)cc1OC (stereo unspecified)	143*[activator]	114	141*[activator]	122*[activator]	128*[activator]	99
Cc1cc(-c2nnc3n2N=C(c2ccc(-c4ccccc4)cc2)CS3)n[nH]1	75*	81	76*	78*	79*	87
O=C(Cn1cnc2cc([N+](=O)[O-])ccc2c1=O)NCc1ccc(Cl)cc1	74*	86	77*	84	80	91
COc1ccc(CCNC(=O)c2ccc(CNc3nc(=S)[nH]c4ccccc34)cc2)cc1OC	96	96	102	98	101	105
O=C(CCc1nc2ccccc2c(=O)[nH]1)OCC(=O)N1CCc2ccccc21	101	95	97	98	98	106
N=C1/C(=C\c2ccc(SCc3ccco3)o2)C(=O)N=C2SC=NN12	76*	81	72*	74*	77*	88
Nc1nonc1C(=O)NCCN=Cc1cc(Cc2ccccc2)cc(Br)c1O	128*[activator]	119	125*[activator]	117	122*[activator]	114
O=C(NC1CCCCC1)C(c1ccco1)N(Cc1ccco1)C(=O)c1ccco1 (stereo unspecified)	100	98	100	64*	98	98
CC(C)(C)c1ccccc1NC(=O)c1c(O)c2cccc3c2n(c1=O)CC3	99	101	98	99	102	100
Cc1cc(C)n2nc(SCC(=O)Nc3ccccc3)nc2n1	99	96	97	96	97	96
COc1ccccc1CC(=O)NCCc1ccc(S(N)(=O)=O)cc1	111	102	108	103	103	100
Clc1ccc(CNc2ccc3nnc(-c4ccccc4)n3n2)cc1	98	97	98	97	97	94
N/C(=N\OC(=O)Oc1ccccc1)c1cccc([N+](=O)[O-])c1	104	97	105	99	97	99
COC(=O)c1c(N2C(=O)[C@H]3[C@@H](C2=O)[C@]2(C(=O)Nc4ccccc42)N2CCC[C@@H]32)sc(C)c1C	103	95	99	100	102	112
O=C(NNc1nc(-c2ccccc2)c2cc(Br)ccc2n1)c1ccc(S(=O)(=O)N2CCCCC2)cc1	96	93	94	95	93	99
CCN1C(=O)/C(=C/C=C2/Sc3ccc4ccccc4c3N2CCO)SC1=S	75*	83	78*	78*	84	81
CN(/N=C/c1ccc(Br)o1)C1=NS(=O)(=O)c2ccccc21	77*	89	83	86	82	91
SMILES	Rac1 wt GTP bind	Rac1 act GTP bind	Cdc42 wt GTP	HRas wt GTP bind	Rab2A wt mod	Rab7 wt modul
O=C1c2ccccc2C(=O)N1CCCCN(C(=O)c1cc2ccccc2oc1=O)c1ccc(Cl)cc1	50*	53*	43*	51*	46*	29*
CCn1c(O)c(/C=C/C=C/C=Nc2ccccc2)sc1=S	94	93	95	96	98	102
COc1ccc(C(=O)C2CCCN(Cc3ccc(Sc4nncn4C)o3)C2)cc1F (stereo unspecified)	96	98	97	97	100	98
COc1cc2[nH]c(=O)n(C3CCCCC3)c(=O)c2cc1OC	106	98	103	102	101	102
COc1cccc(/C=N/Nc2ccc(C(=O)O)cc2)c1O	97	97	96	95	94	96
Fc1ccc(NC(=S)N2CCc3ccccc3C2)c(F)c1	101	94	95	96	94	96
Cc1ccc(S(=O)(=O)ON=C2CCN(S(=O)(=O)c3ccccc3)CC2)cc1	97	97	95	97	97	99
CS(=O)(=O)N(CC(=O)NCc1ccncc1)c1cc(Cl)ccc1Cl	105	97	98	101	100	102
N/C(=N\OC(=O)c1cc(Cl)ccc1Cl)c1ccccn1	99	102	98	100	100	98
Cc1cc(Cl)ccc1OCC(=O)OCC(=O)Nc1ccc(F)c([N+](=O)[O-])c1	97	91	77*	74*	64*	89
COc1cc2[nH]c(=S)nc(NCCc3ccc(S(N)(=O)=O)cc3)c2cc1OC	40*	61*	32*	35*	37*	81
CC(C)(C)NC(=O)CCN(/N=C/c1ccc([N+](=O)[O-])o1)C1=NS(=O)(=O)c2ccccc21	50*	59*	56*	42*	45*	72*
S=C(NCc1ccc2c(c1)OCO2)NC1CC1	103	95	99	101	100	108
CNc1ncc(C(=O)c2ccc(Br)cc2)s1	121*[activator]	106	106	101	99	100
Cc1ccc(NC(=S)NNC(=O)c2c(Cl)c(C)nn2C)cc1	100	97	100	99	99	96
CN(c1cccc(NC(=O)CN(c2ccc(C34CC5CC(CC(C5)C3)C4)cc2)S(C)(=O)=O)c1)S(C)(=O)=O	102	102	101	102	102	98
CCC(OC(=O)c1cc2sccc2n1C)C(=O)NCc1ccco1 (stereo unspecified)	37*	37*	40*	44*	36*	22*
COc1ccc(-c2noc(CCC(=O)N3CCN(c4cc(C)ccc4C)CC3)n2)cc1	82	75*	80	82	78*	85
O=C(OCCN1CCCCC1)c1cc2ccccc2o1	123*[activator]	102	114	106	106	102
